This is a sample that favours compounds with a hit; in the whole collection about 11% have one here.
IMPase inh = cell-permeable inhibitors of inositol monophosphatase (IMPase). P97697. CHO-M1 cells, IP1 accumulation, HTRF TR-FRET ratio. inhibition (IP1 accumulation), % at 46.1 µM. 120,000 tested, under 10 active. AID 901; active = well fitted curve in the direction sought with a large enough effect in the signal ratio, not every such curve was filed as active; inconclusive = small, poorly fitted or top-dose-only effect, or a change in a side signal; inactive = no such curve, though single readings can be large or run the other way; the % refers to the signal ratio;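 also: cells stimulated with carbachol in lithium chloride buffer; plate controls were DMSO basal wells for no effect and reference inhibitor wells for full effect; higher means more IMPase inhibition seen as more IP1 and lower FRET ratio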
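CHO-M1 cells (CHO stably expressing M1 receptor), compound up to 46 uM final, stimulated with carbachol (50 uM as added) in buffer with 50mM LiCl, pH 7.4, 30 min at 37C. Cytosolic IP1 read by TR-FRET; AC50 from Hill fits.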
PNC assembly inh = inhibitors of perinucleolar compartment assembly. PC3M PTB-GFP, PNC prevalence imaging, 16 h; hits give low values. activity change (PNC), negative = inhibition, % at 10 µM. 140,000 tested, 3.1% active;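 active = readout at or below -70, meaning at least 70% loss of cells showing the perinucleolar compartment, a nuclear body marking cancer cells; inconclusive = readout between -30 and a set limit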;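 also: plate controls were DMSO wells for no effect and camptothecin positive control wells for full effect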
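Compounds are pinned in duplicate onto adhered PC3M cells stably expressing GFP-tagged PTB and incubated 16 h at 37 C. Cells are then fixed, nuclei stained with Hoechst, and PNC-positive cells counted.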
IMPase Li inh = membrane-permeable IMPase blocker, potentiated with lithium. CHO-M1 cells, IP1 TR-FRET (IP-One), carbachol + lithium. Potency, µM (series often up to 59.4 µM), for the others: at the top dose activity, negative = IMPase inhibition, hits mostly inhibitors. 210,000 tested, 0.35% active. AID 1457;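 also: IP1 builds up when IMPase is blocked and the TR-FRET signal falls; potency is read from the fitted curve at half-maximal effect; plate controls were basal vehicle for no effect and high inhibitor control for full effect; nearly all actives have a fitted effect of over 50% in size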
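Concentration–response in CHO-M1 cells, lithium-potentiated; 30 min at 37C. IP1 detected by competitive TR-FRET after 10 min lysis at RT. Hill-fitted AC50.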
NPSR antagonist = blocks cAMP signaling of the human neuropeptide S receptor | Q6W5P4 | CHO-NPSR cells, cAMP TR-FRET, antagonist mode | Potency, µM (titrated, usually from 38.3 µM), for inactives: at the highest dose activity change, negative = inhibition, actives largely listed as inhibitors | 220,000 tested, 1% active; also: potency is read from the fitted curve at half-maximal effect; nearly all actives have a fitted effect of over 50% in size
Target sequence (Q6W5P4 whole entry, looked up): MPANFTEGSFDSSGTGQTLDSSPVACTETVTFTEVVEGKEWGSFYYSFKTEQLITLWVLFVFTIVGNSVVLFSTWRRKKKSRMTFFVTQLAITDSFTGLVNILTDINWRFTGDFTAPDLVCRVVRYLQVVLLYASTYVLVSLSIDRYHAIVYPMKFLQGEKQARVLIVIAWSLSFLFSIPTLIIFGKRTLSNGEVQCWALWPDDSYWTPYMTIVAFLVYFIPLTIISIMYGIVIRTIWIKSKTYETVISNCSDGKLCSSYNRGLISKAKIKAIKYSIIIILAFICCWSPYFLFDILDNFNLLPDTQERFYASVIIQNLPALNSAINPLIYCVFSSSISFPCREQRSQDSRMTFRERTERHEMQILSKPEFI
HPGD inh = blocks human HPGD enzyme activity; purified HPGD, NADH fluorescence kinetic, PGE2 substrate; Potency, µM, without a hit: at the top dose activity change, negative = inhibition, usual class: inhibitors; 150,000 tested, 4.3% active; AID 894; active = well fitted inhibition curve with a large enough effect, not every such curve was filed as active; inconclusive = small, poorly fitted or top-dose-only effect, or another doubt; inactive = no such curve, though single readings can be large or run the other way; also: potency is read from the fitted curve at half-maximal effect
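NADH formation kinetics: reaction with 30 uM PGE2 and 1 mM NAD+ (final), 20 nM enzyme, Tris-HCl pH 8 with Tween 20, after 15 min compound preincubation at room temperature. Fluorescence change, last versus first of five reads.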
ALDH1A1 block = blocks purified human ALDH1A1 activity; P00352; Purified ALDH1A1, NADH fluorescence, propionaldehyde substrate; Potency, µM (highest dose often 75.3 µM), inactives show top-dose activity, negative = inhibition, usual class: inhibitors; 220,000 tested, 7.3% active; active = well fitted inhibition curve with a large enough effect, not every such curve was filed as active; inconclusive = small, poorly fitted or top-dose-only effect, or another doubt; inactive = no such curve, though single readings can be large or run the other way;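 also: potency is read from the fitted curve at half-maximal effect; plate controls were no enzyme wells and a reference inhibitor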
Numbers without * were called inactive; ? = inconclusive; / = not tested or not shown; [ ] = remark or other dose. Unless noted, calls follow the shape of the dose curve; as a rule, active = well fitted curve in the direction sought with a large enough effect; inconclusive = small, poorly fitted or top-dose-only effect, or another doubt; inactive = no such curve, though single readings can be large; an effect the other way counts as inactive or inconclusive. Unless noted, % is scaled to controls: 0 for no effect and ±100 for the full control effect.

SMILES	IMPase inh	PNC assembly inh	IMPase Li inh	NPSR antagonist	HPGD inh	ALDH1A1 block
CCCC(=O)N1CCN(c2ccc(NC(=O)c3ccc([N+](=O)[O-])o3)cc2)CC1	/	/	-14.3%	7.94µM*	/	-10.6%
C=CCOC(=O)C(=O)/C=C/c1c(C)n(C)n(-c2ccccc2)c1=O	/	/	-3.6%	-15.0%	/	?
Cc1cccc(Oc2ccc(S(=O)(=O)N3CCCCC3)cc2N)c1	/	/	9.4%	-8.2%	/	0.9%
COc1ccc(-c2cc(C(=O)Nc3cc(OC)c(OC)c(OC)c3)no2)cc1OC	4.4	16.6	-25.2%[38.3 µM]	-1.7%[46.1 µM]	-12.7%	6.1%
Cc1cc(C)cc(NC(=O)CCNS(=O)(=O)c2ccc3c(c2)oc(=O)n3C)c1	-8.1	-100.0*	8.7%	-1.6%[46.1 µM]	-6.0%	1.6%
O=C1CC(N2CCC(c3nc4ccccc4o3)CC2)C(=O)N1c1ccc(Cl)c(C(F)(F)F)c1 (configuration not stated)	1.2	13.7	-6.1%[38.3 µM]	?	20µM*	8.91µM*
COc1cc(-c2nc(S(=O)(=O)c3ccc(C)cc3)c(N3CCOCC3)o2)cc(OC)c1OC	-3.4	?	-7.0%	-10.6%[46.1 µM]	-11.9%	1.12µM*
C#CCn1c(S(=O)(=O)Cc2ccccc2Cl)nc(-c2ccccc2)c1-c1ccccc1	-0.1[1.84 µM]	-18.9	36.8%[38.3 µM]	10µM*	1.2%	4.7%
COC(=O)CSc1nnc(C2COc3ccccc3O2)n1-c1ccccc1 (configuration not stated)	0.5	19.2	21.1%[38.3 µM]	-23.8%[46.1 µM]	6.5%	-8.0%
Cc1ccc(-c2ccc(C(=O)O)o2)cc1Cl	/	/	/	-28.2%	/	/
CCOC(=O)c1c(/N=C/N(C)C)sc(/C=N/Nc2ccccc2)c1-c1ccccc1	/	?	1.2%	-1.5%	-6.4%	25.1µM*
Cc1cc2oc(=O)cc(-c3ccccc3)c2c(C)c1-c1ccc(F)c(Cl)c1	/	/	8.8%	/	-1.7%	4.9%
CC(Nc1c([N+](=O)[O-])c(=O)oc2ccccc12)C(Cl)c1ccccc1 (configuration not stated)	6.7	96.5	-1.1%[38.3 µM]	-21.8%[46.1 µM]	-8.8%	?
O=C(OCC(=O)c1c[nH]c2ccccc12)c1ccc(Br)o1	-3.5	?	12.0%[38.3 µM]	-15.6%[46.1 µM]	1.3%	11.3%
COc1ccc(S(=O)(=O)/N=C2/NC(=O)/C(=C\c3cc(OC)c(OC)cc3[N+](=O)[O-])S2)cc1	8.0	-18.9	16.5%[38.3 µM]	-5.9%[46.1 µM]	5.01µM*	?
C[C@H](CCC(=O)O)[C@H]1CC[C@H]2[C@@H]3[C@@H](O)C[C@@H]4C[C@H](O)CC[C@]4(C)[C@H]3CC[C@]12C	/	/	-11.1%	-24.6%	/	5.2%
COC(=O)C1SCC2C(=O)N(Cc3cccc(C)c3)CC(=O)N21 (configuration not stated)	/	/	-7.5%	3.2%	/	4.6%
CCOC(=O)c1c(C)oc2c1c(C(c1cccnc1)N1CCOCC1)c(O)c1ccccc12 (configuration not stated)	9.6	23.4	10.8%[38.3 µM]	-1.1%[46.1 µM]	22.4µM*	7.08µM*
O=[N+]([O-])c1cccc(N/N=C/c2cc([N+](=O)[O-])ccc2O)c1	/	/	13.2%	-39.3%	/	3.0%
COc1ccc(Cn2nnnc2CN2CCC(O)(c3ccccc3F)CC2)cc1	/	/	7.1%	16.8%	/	8.91µM*
CC1CCCC(C)N1c1nnc(N)s1 (configuration not stated)	/	50.8	8.4%	14.7%	28.2µM*	17.6%
C1=CC2CC1CC2CN1CCN(c2ccccc2)CC1 (configuration not stated)	4.2	-81.4*	45.0%[38.3 µM]	-10.4%[46.1 µM]	3.4%	-8.1%
O=[N+]([O-])/C(=C\Nc1ccccc1Cl)S(=O)(=O)c1ccccc1	3.8	-24.6	7.6%[38.3 µM]	1.1%[46.1 µM]	31.6µM*	-99.4%
COc1cc(C2c3c(oc4ccccc4c3=O)C(=O)N2Cc2cccnc2)cc(OC)c1OC (configuration not stated)	-3.8	-13.2	-7.4%	-0.5%[46.1 µM]	7.2%	11.7%
CC12CCC(C(=O)N(NC(=O)c3cc(Cl)ccc3O)C1=O)C2(C)C (configuration not stated)	-3.2	23.1	-1.6%[38.3 µM]	-2.0%[46.1 µM]	?	?
CC(C)c1ccc(NC(=O)c2csnn2)cc1	?	-18.5	10.7%[38.3 µM]	-1.5%[46.1 µM]	?	17.8µM*
CCOC(=O)CC12CN3CN(C1)CC(CC(=O)OCC)(C3)C2=O	-3.5	?	-5.4%	-1.3%[46.1 µM]	2.6%	11.9%
CCSc1nc(O)c(C2OC(=O)c3c2ccc(OC)c3OC)c(=O)n1CC (configuration not stated)	8.7	-121.8*	/	-7.8%[46.1 µM]	/	-8.2%
CC(C1CC1)N(Cc1ccccc1)C(=S)Nc1ccccc1 (configuration not stated)	/	/	9.0%	-48.3%	/	1.5%
